In PubChem BioAssay AID2275 (Broad Institute, 2010) one finds viability loss activity score data, which are given here for 68 compounds.

Structures are written as SMILES. In all, about 30,000 compounds went through this assay and about 190 (0.63%) were called active. The sample as a whole holds a higher share of actives than the screen did. A number with no mark means an inactive call. Rule as the data show it: active = viability loss activity score above about 50%; inconclusive = no clear call, values can overlap the other calls; inactive = below about 35%.

This assay in a line: cytotoxicity in HRASV12-transformed BJ fibroblasts – cell-based, luminescence, CellTiterGlo ATP, primary screen (AID 2275).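 Also: higher score means fewer live cells and less ATP luminescence.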 The conditions noted are these: BJeLR fibroblasts viability, 48 h, hits give high values, HRASV12, hTERT and SV40 LT/ST transformed, concentration not given here.
For the compound `Cc1ccc(CC2C(=O)N(c3cccc(C(F)(F)F)c3)C(=O)C2C)cc1` (stereo not drawn), the viability loss activity score was 1.06%. Then `COc1ccc(C(=O)NCc2cc3cc(Cl)ccc3[nH]2)cc1COc1ccccc1Cl`, with 13.4%; and `O=C(CCSc1nc(-c2ccco2)cc(C(F)(F)F)n1)N1CCCCC1`, with -3.03%. Then `CC(=O)NC(c1ccccc1)c1ccc2cccnc2c1O` (stereo not drawn), with 76.4% (active). Then `CCOc1cc(-c2cc(C)c3c(ccc4ccccc43)n2)ccc1O`, with -1.76%; and `COCc1cc(C)nc2sc(C(N)=O)c(N)c12`, with 6.31%.

Regarding `CC(=O)NN1C(=O)c2ccccc2NC1c1ccccc1` (stereo not drawn), the viability loss activity score was -1.21%. Turning to `N=c1n(CC(=O)c2ccc(Cl)c(Cl)c2)c2ccccc2n1Cc1ccccc1`, the viability loss activity score was 0.84%.

For `Cc1ccc(S(=O)(=O)N(CC(=O)NC2CC2)C2CCCCC2)cc1`, the viability loss activity score is 5.79%. As to `C=CCSc1nnc2n1CCCN2C(=O)Nc1cccc(Cl)c1`, the viability loss activity score was -3.59%. Then `CC1(C)CC[C@]2(C(=O)O)CC[C@]3(C)C(=CCC4[C@@]5(C)CC[C@H](OC6O[C@H](CO)[C@@H](O)[C@H](O[C@@H]7O[C@H](CO)[C@@H](O)[C@H](O)[C@H]7O)[C@H]6O)C(C)(C)C5CC[C@]43C)[C@@H]2C1` (stereo partly drawn), with 17.9%; and `COc1ccc(NS(=O)(=O)c2ccc3c(c2)OCC(=O)N3)cc1`, with 3.85%. Then `COc1ccc(S(=O)(=O)N(C)C[C@H]2Oc3ccc(N(C)C)cc3C(=O)N([C@@H](C)CO)C[C@@H]2C)cc1`, with 0.729%; and `Cc1oc2cc(Br)c(OC(=O)c3ccco3)cc2c1C(=O)OC(C)C`, with -1.39%; and `CCN(CC)C(=O)Cn1cc(SCc2ccccc2)c2ccccc21`, with -2.18%. Turning to `NNC(=O)CN1C(c2ccc(Cl)cc2)=Nc2ccc(Cl)cc2C1c1ccccc1` (stereo not drawn), the viability loss activity score is 4.53%. Then `CC(=O)Nc1ccc(Nc2c3c4c(cccc4[nH]c2=O)C(=O)c2ccccc2-3)cc1`, with 59.2% (active). For the compound `O=C(CC(O)(c1ccccc1)C(F)(F)F)c1ccccc1` (stereo not drawn), the viability loss activity score was -2.63%. Then `Cc1ccc(S(=O)(=O)N2CCCC2)cc1-c1nnc2c3ccccc3c(C)nn12`, with 2.21%; and `Cc1ccc(S(=O)(=O)N(C)C[C@@H]2Oc3ccc(NS(=O)(=O)c4cccs4)cc3C(=O)N([C@@H](C)CO)C[C@H]2C)cc1`, with -3.75%; and `COc1cc2c(C(=O)N3CCN(c4ccccc4)CC3)cn(CC(C)C)c(=O)c2cc1OC`, with -11.1%. For the compound `Cc1ccc(S(=O)(=O)n2c(C)cc(C(=O)O)c2C)cc1`, the viability loss activity score is -6.81%. As for `CCOC(=O)C1C=C2C(=O)N3C=CC=CC3N=C2N(C(C)C)C1=NC(C)=O` (stereo not drawn), the viability loss activity score was -1.61%. As to `CCOC(=O)c1c(C)n(C)c2ccccc12`, the viability loss activity score is 1.79%. Turning to `C/C=C(/C)C(=O)O[C@H]1CC(C)(C)C[C@H]2C3=CCC4[C@@]5(C)CC[C@H](O[C@@H]6O[C@H](C(=O)O)[C@@H](O[C@@H]7O[C@H](CO)[C@H](O)[C@H](O)[C@H]7O[C@@H]7O[C@H](CO)[C@@H](O)[C@H](O)[C@H]7O)[C@H](O)[C@H]6O[C@@H]6O[C@@H](C)[C@H](O)[C@@H](O)[C@H]6O)C(C)(C)C5CC[C@@]4(C)[C@]3(C)[C@@H](O)[C@@H](O)[C@@]12CO` (stereo partly drawn), the viability loss activity score is 104% (active).

`CN(C)c1ccc(C2CC(c3ccc(Br)cc3)=NN2S(C)(=O)=O)cc1` (stereo not drawn): the viability loss activity score was 6.95%. Then `Cc1ccccc1C(=O)Nc1ccc(NC(=O)c2ccc(C(C)(C)C)cc2)cc1`, with -4.36%. Turning to `Cc1noc(C)c1S(=O)(=O)Nc1ccc2c(c1)C(=O)N([C@@H](C)CO)C[C@H](C)[C@H](CN(C)Cc1ccc(C(=O)Nc3ccccc3N)cc1)O2`, the viability loss activity score was 6.72%. `CC(=O)N(c1nc(-c2cc3ccccc3oc2=O)cs1)c1cccc(C)c1C`: the viability loss activity score was 5.58%. With `COc1ccc(NC(=O)Nc2cccc3c2O[C@@H](CN(C)C(=O)NC(C)C)[C@H](C)CN([C@H](C)CO)C3=O)cc1`, the viability loss activity score is -0.272%. Then `Cc1ccc2c(c1)N(CCC(=O)NC1CCC(C)CC1)C(=O)CO2` (stereo not drawn), with -1.39%.

On to `Cc1ccc(N2C(=O)c3oc4cc(C)c(C)cc4c(=O)c3C2c2ccc(O)cc2)nc1` (stereo not drawn), for which the viability loss activity score is -1.21%. For `O=C1C2=C(Nc3ccccc3S(=O)(=O)C2c2ccc(Cl)cc2)c2ccccc21` (stereo not drawn), the viability loss activity score was 0.962%. Then `COC(=O)C1=C(N)Oc2cc(C)oc(=O)c2C1c1cccnc1` (stereo not drawn), with -1.16%; and `Cc1cccc(C(=O)Nc2ccc(NC(=O)c3ccco3)cc2)c1`, with 0.303%. Then `CCN(C(=O)CSc1nc2ccccc2c2nc3ccccc3n12)c1cccc(C)c1`, with 0.323%; and `CCN1C(=O)c2cccc3c(NC(=S)NC(=O)c4ccccc4)ccc1c23`, with 2.04%.

On to `O=C1/C(=C/c2cccc(Br)c2)SC(=S)N1CC(=O)N1CCCc2ccccc21`, for which the viability loss activity score was -6.26%. In the case of `O=C(Nc1ccccc1C(=O)O)c1ccc(CN2CCOCC2)cc1`, the viability loss activity score was 8.6%.

`O=C(Nn1cnc2ccccc2c1=O)c1ccccc1`: the viability loss activity score is 3.68%. In the case of `COc1ccc(S(=O)(=O)NCCN2CCOCC2)cc1-c1nnc2c3ccccc3c(C)nn12`, the viability loss activity score was 13.3%. Then `CC(C)N(Cc1nc(-c2ccccc2)no1)C(=O)CCc1ccccc1`, with -7.42%; and `CC(C)NC(=O)N(C)C[C@H]1Oc2ccc(NC(=O)CCCCCC(=O)Nc3ccccc3N)cc2C(=O)N([C@@H](C)CO)C[C@@H]1C`, with -2.79%. Then `CC(C)(C)C(=O)CSc1nc2ccccc2c(=O)n1CC1CC1`, with -4.35%. Then `CC(C)(C)c1ccc(/C=C/C(=O)NCCCn2ccnc2)cc1`, with 0.598%; and `COC(Cn1c(SCC(=O)c2cccc(C(F)(F)F)c2)nnc1-c1ccc(Cl)cc1)OC`, with 2.18%; and `Cc1ccc(Cl)cc1N(C)C(=O)c1cc2c(-c3ccc(Cl)cc3)nn(C)c2s1`, with -0.32%. Take `CCn1cc(C(=O)NC2CCCC(C)C2C)c2cc(OC)c(OC)cc2c1=O` (stereo not drawn): the viability loss activity score is 2.08%. Then `Oc1ccc(CN2CCCC2)c2cccnc12`, with -4.68%; and `C[C@@H]1CN([C@H](C)CO)C(=O)c2cccc(NS(=O)(=O)c3ccc(F)cc3)c2O[C@@H]1CN(C)C(=O)Nc1ccc(F)cc1`, with 3.97%; and `CCCN(CCC)Cc1c(O)ccc2c(=O)c(-c3ccccc3)coc12`, with 3.33%. On to `Cc1cc(Sc2nnc(C)s2)c2ccccc2n1`, for which the viability loss activity score was 34.4%. As to `Cc1ccc(S(=O)(=O)Nc2ccc3c(c2)C(=O)N([C@H](C)CO)C[C@H](C)[C@H](CN(C)S(C)(=O)=O)O3)cc1`, the viability loss activity score was 0.992%. Take `CC(=O)Oc1ccc(N(C(C)=O)S(=O)(=O)c2ccc(Cl)cc2)cc1`: the viability loss activity score was -1.22%. For `C=CCNC(=O)/C=C/c1ccc(C(C)C)cc1`, the viability loss activity score was -1.64%. Then `Cc1ccccc1NCC(=O)NN`, with -2.54%. As to `C/C=C(/C)C(=O)O[C@H]1CC(C)(C)C[C@H]2C3=CCC4[C@@]5(C)CC[C@H](O[C@@H]6O[C@H](C(=O)O)[C@@H](O[C@@H]7O[C@H](CO)[C@H](O)[C@H](O)[C@H]7O[C@@H]7O[C@H](CO)[C@@H](O)[C@H](O)[C@H]7O)[C@H](O)[C@H]6O[C@@H]6O[C@@H](C)[C@H](O)[C@@H](O)[C@H]6O)C(C)(C)C5CC[C@@]4(C)[C@]3(C)[C@@H](OC(C)=O)[C@@H](O)[C@@]12COC(C)=O` (stereo partly drawn), the viability loss activity score is 72.5% (active).

In the case of `Cc1cccc[n+]1C/C=C\c1ccccc1`, the viability loss activity score was 13.2%. Then `O=C(CCc1nc2sc3c(c2c(=O)[nH]1)CCCC3)NC1CCCC1`, with 1.97%; and `C[C@@H]1CN([C@H](C)CO)C(=O)c2cc(NS(=O)(=O)c3cccs3)ccc2O[C@@H]1CN(C)Cc1ccc(C(F)(F)F)cc1`, with 0.614%; and `COc1ccc(Cn2c(=O)oc3ccccc32)cc1`, with -1.69%. Then `O=S(=O)(Nc1ccccc1C(F)(F)F)c1ccc2c(c1)CCO2`, with 2.04%; and `Cn1c(Cc2nc(-c3cnccn3)no2)nnc1SCC(=O)Nc1ccc(Cl)cc1`, with -7.21%; and `C=C1SC(Nc2ccc(C)cc2)=NC1(C)C`, with 0.0102%. Then `CCC1CCCCN1C(=O)c1ccc(F)cc1` (stereo not drawn), with 5.08%. Consider `CCC(NCC(O)Cn1c2ccccc2c2ccccc21)C(=O)O` (stereo not drawn), for which the viability loss activity score is -1.06%.

Turning to `CC1OC(OC2C(OC3C(O[C@H]4CC[C@@]5(C)C(CC[C@]6(C)C5CC=C5[C@@H]7CC(C)(C)C[C@@H](O)[C@]7(C)CC[C@]56C)C4(C)C)OC(C(=O)O)C(O)C3O)OC(CO)C(O)C2O)C(O)C(O)C1O` (stereo partly drawn), the viability loss activity score was 2.12%. On to `O=C(CSc1ccccn1)NCc1ccccc1`, for which the viability loss activity score is -3.11%.
